sEH inh = soluble epoxide hydrolase (human) inhibition; P34913; recombinant human sEH enzymatic activity assay; inhibition, % at 2 µM; actives 0.34% (n = 91,000); in the data active = inhibition above about 80%
CYP2C9 inh = blocks human cytochrome P450 2C9; P11712; CYP2C9 Supersomes, luciferin-H conversion, luminescence; inhibition, % at 5 µM; actives 20% (n = 96,000); AID 777;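 active = blocking of liver enzyme CYP2C9 beyond about 50% at 5 µM, limit read from the data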
Target sequence (P11712 whole entry, looked up): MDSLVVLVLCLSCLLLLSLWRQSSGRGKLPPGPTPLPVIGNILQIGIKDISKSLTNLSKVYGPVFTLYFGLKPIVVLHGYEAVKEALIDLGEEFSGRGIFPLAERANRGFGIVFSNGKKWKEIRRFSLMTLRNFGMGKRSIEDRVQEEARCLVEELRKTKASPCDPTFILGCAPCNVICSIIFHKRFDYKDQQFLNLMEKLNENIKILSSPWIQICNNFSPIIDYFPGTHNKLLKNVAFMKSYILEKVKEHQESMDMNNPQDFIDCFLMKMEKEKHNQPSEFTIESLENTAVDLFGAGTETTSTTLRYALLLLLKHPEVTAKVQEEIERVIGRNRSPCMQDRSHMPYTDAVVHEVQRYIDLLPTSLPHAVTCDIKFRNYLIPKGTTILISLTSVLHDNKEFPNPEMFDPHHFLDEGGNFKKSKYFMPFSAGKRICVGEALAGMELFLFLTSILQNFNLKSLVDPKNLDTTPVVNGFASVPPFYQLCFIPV
CYP2C19 inhib = human CYP2C19 inhibition | P33261 | CYP2C19 Supersomes, luciferin-H EGE luminescence, 30 min | inhibition, % at 5 µM | actives 21% (n = 96,000) | AID 778;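 active = CYP2C19 inhibition above a set limit at 5 µM in the primary screen, cut at about 50% in these data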
CYP2C19 activ = activators of human cytochrome P450 2C19; P33261; recombinant CYP2C19, luciferin-H EGE luminescence; hits give high values; 0 = fully inhibited enzyme, 1 = untreated enzyme; activation factor at 5 µM; 96,000 tested, under 10 active;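 active = activation factor of at least 2 at 5 µM in the primary screen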
sEH act = soluble epoxide hydrolase (human) activation; purified human sEH enzymatic activity, activator screen; actives 0.04% (n = 91,000); AID 717; activation, % at 2 µM; in the data active = activation above about 37%
CYP2C9 act = activators of human CYP2C9. P11712. recombinant CYP2C9, luciferin-H conversion, luminescence; hits give high values; factor 1 = untreated enzyme, 0 = blocked. activation factor at 5 µM. actives 1.4% (n = 96,000);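 active = activation factor of 2 or more for CYP2C9 at a 5 µM dose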
Large screens that a line does not name were inactive. Rows were chosen to be rich in hits. Some 27% of all compounds tested hit in one or more screens of this group.

CCC(=O)NCCc1nc2cc(NC(=O)c3ccc(OC)cc3)ccc2n1C	none
O=S(=O)(Cc1cc(Sc2ccc(Cl)cc2)nc(-c2ccccc2)n1)c1ccccc1	CYP2C9 inh 80.6, CYP2C19 inhib 65.3
COc1ccc(-c2cc(C(F)(F)F)n3nc(C(=O)NCc4ccco4)c(Cl)c3n2)cc1	none
COc1c(S(=O)(=O)N2CCCC2)ccc(Cl)c1Cl	CYP2C19 inhib 88, CYP2C9 act 2.4
O=C(Nc1nc2ccc(S(=O)(=O)N3CCCC3)cc2s1)c1cccs1	none
CC(C)(C)c1ccc(S(=O)(=O)NCC(=O)N2CCN(C(=O)c3ccco3)CC2)cc1	none
Cc1ccc(-n2nnc3c(=O)n(Cc4cccc(C)c4)cnc32)cc1	none
O=C(c1ccc2c3c(cccc13)CC2)N1CCOCC1	CYP2C9 act 2.1
COc1ccc(CCN(Cc2cc3cc(C)ccc3[nH]c2=O)C(=O)N2CCCC2)cc1OC	CYP2C9 inh 98 (no result: sEH inh, sEH act)
Cc1[nH]nc2ncc(C(=O)c3ccccc3O)cc12	none
Cc1ccc2nc(SCC(=O)Nc3cc(C)on3)[nH]c2c1	CYP2C9 inh 78, CYP2C19 inhib 76
Fc1ccc(-c2cc(C(F)(F)F)nc(NCC3CCCO3)n2)cc1 (centres undefined)	none (no result: sEH inh, sEH act)
CCOCCOC(=O)c1cccc(NC(=O)OCC)c1	CYP2C9 inh 63, CYP2C19 inhib 71
COCC(=O)Nc1ccc(N(C)C)cc1	none
O=C1CC(C(=O)Nc2ccccc2C(=O)O)C(c2ccccc2)O1 (centres undefined)	CYP2C9 inh 94
CC(=O)c1cc2c(cc1NC(=O)C1CC1)OCO2	none (no result: CYP2C9 inh, CYP2C19 inhib, CYP2C19 activ, CYP2C9 act)
COc1ccccc1NC(=O)N1CCN(c2ccccn2)CC1	none (no result: sEH inh, sEH act)
O=C(Nc1ccc(N2CCCCC2)cc1)c1cccnc1	CYP2C9 inh 67.8
CC(=O)NCc1cccc(CNC(C)=O)n1	none
COc1ccccc1/C=C/C=N/N1CCN(Cc2ccc(Cl)cc2)CC1	CYP2C19 inhib 52
CCOc1ccc(C(=S)N2CCCC2)cc1	CYP2C19 inhib 89
COc1ccc(NC(=O)CN2CCC3(O)CCCCC3C2c2ccccc2OC)cc1 (centres undefined)	CYP2C9 inh 90.8, CYP2C19 inhib 73.7
Cc1ccc(C(=O)NCCCN2CCOCC2)cc1	none (no result: CYP2C9 inh, CYP2C19 inhib, CYP2C19 activ, CYP2C9 act)
COC(=O)CC1=NC(=O)CS1	none (no result: sEH inh, sEH act)
CCOC(=O)c1sc(NC(=O)c2cc(-c3ccccc3)nc3ccccc23)c(C#N)c1C	none
Clc1cccc(Cl)c1Cn1cnc(=NCc2ccco2)c2[nH]cnc21	CYP2C9 inh 77 (no result: sEH inh, sEH act)
COC(=O)c1ccc(C(=O)OC)nc1	none
COc1ccc(N2C(=O)CCC2(C#N)c2ccc(OC)cc2)cc1 (centres undefined)	CYP2C19 inhib 66
O=C(c1ccc(F)cc1)N1CCN(c2cc(=O)[nH]nc2-c2ccccc2)CC1	none
CCN1C(=O)c2cccc3c(S(=O)(=O)Nc4c(C)n(C)n(-c5ccccc5)c4=O)ccc1c23	CYP2C9 inh 58
CCCc1nc2c(nnn2Cc2ccccc2)c(=O)[nH]1	CYP2C19 inhib 78
CC1CN(C(=O)Nc2ccc3snnc3c2)c2ccccc21 (centres undefined)	CYP2C9 inh 81.3, CYP2C19 inhib 70.6 (no result: sEH inh, sEH act)
CCc1c(C)nc2ncnn2c1N1CCC(C(=O)Nc2ccccc2)CC1	CYP2C9 inh 65.5, CYP2C19 inhib 95.0
Cc1ccc(CNC(=O)CCCn2c(=O)c3ccccc3n(CC(=O)NCc3ccco3)c2=O)cc1	none (no result: CYP2C9 inh, CYP2C19 inhib, CYP2C19 activ, CYP2C9 act)
CC(=O)c1cccc(NC(=O)C2CCCN2S(=O)(=O)c2cccc3cccnc23)c1 (centres undefined)	CYP2C9 inh 92, CYP2C19 inhib 56
O=S(=O)(C/C(=C/CO)S(=O)(=O)c1ccccc1)c1ccccc1	none
CCCCCCCCNC(=O)C(CCC(=O)OCc1ccccc1)NC(C)=O (centres undefined)	CYP2C19 inhib 75
O=C(NCc1ccco1)c1ccc(S(=O)(=O)N2CCCc3ccccc32)cc1	CYP2C9 inh 76.1, CYP2C19 inhib 67.0
Cc1cc(NS(=O)(=O)N(C)C)ccc1C(C)C	CYP2C9 inh 77.1, CYP2C19 inhib 90.0
Cc1onc(-c2ccccc2Cl)c1-c1nc(-c2ccncc2)no1	CYP2C9 inh 88, CYP2C19 inhib 99
COc1ccc2cc3c(N)c(C(=O)N4CCCC4)sc3nc2c1	none
O=C(NCc1ccc(N2CCCC2=O)cc1)NC1CCCCC1	sEH inh 80.4
CCN(CC)c1ccc(NC(=O)COc2ccc(C)cc2)cc1	CYP2C19 inhib 65.7 (no result: sEH inh, sEH act)
CC(=O)NC1C(=O)N(C)c2ccc(Br)cc21 (centres undefined)	none
CCOC(=O)CC(=O)CSc1nc(-c2ccc3c(c2)OCO3)cc(C(F)(F)F)c1C#N	CYP2C9 inh 52.7
CCC1CCCCN1Cc1nc2c(c(=O)n(C)c(=O)n2C)n1Cc1cccc2ccccc12 (centres undefined)	none (no result: sEH inh, sEH act)
COc1cccc(-n2c(SCC#N)nnc2-c2cnccn2)c1	none
CC(C)(C)c1cnnn1-c1ccc(-c2csc(N)n2)cc1	none (no result: sEH inh, sEH act)
COc1ccccc1NS(=O)(=O)c1cccc(C(=O)N/N=C(\C)c2ccc(-n3ccnc3)cc2)c1	sEH inh 82, CYP2C9 inh 99, CYP2C19 inhib 100
COc1cc(C(=O)Oc2ccccc2N)cc(OC)c1OC	CYP2C9 inh 68 (no result: sEH inh, sEH act)
CCn1c(=O)n(CC(=O)N2CCN(c3ccccc3F)CC2)c(=O)c2ccccc21	none
CCOC(=O)C1=C(Nc2ccc(Br)cc2)CC(C)(O)C(C(=O)OCC)C1c1ccccc1 (centres undefined)	none
CCOC(=O)c1ccc2ncc(C(=O)OCC)c(NCc3ccco3)c2c1	CYP2C9 inh 56
COc1cc(C(=O)Nc2ccncc2)cc(OC)c1OC	CYP2C9 inh 85.9, CYP2C19 inhib 98.3
Cc1ccc(C(C)C)c(OCCNC(=O)c2cncc(Br)c2)c1	CYP2C9 inh 63.1, CYP2C19 inhib 71.8
C=CCn1c(CSc2nc3ccccc3s2)nnc1SCC(=O)NCc1ccccc1	CYP2C9 inh 50
COc1ccc(CCC(C(O)C(F)(F)F)S(=O)c2ccccc2)cc1 (centres undefined)	CYP2C9 inh 50.3, CYP2C19 inhib 60.2
CCOC(=O)C1=C(C)N(C)C(=O)NC1c1cccc(O)c1 (centres undefined)	none
CCOC(=O)c1c(C)nc2sc(C(=O)Nc3ccc(C(C)=O)cc3)c(N)c2c1-c1ccc(OC)cc1	CYP2C9 inh 62, CYP2C19 inhib 60
O=c1n(Cc2ccc(Cl)cc2)c2sc3c(c2c2ncnn12)CCCC3	CYP2C9 inh 85.2
Cc1cc(/C=N/n2cnnc2)c(C)n1-c1ccc(Cl)cc1Cl	CYP2C9 inh 94.0, CYP2C19 inhib 99.2
